According to PubChem BioAssay (NCI):
This is part of a sample that, as a whole, favours compounds with a hit. Of some 79,000 tested, about 15% had one in any assay. Unmarked numbers belong to inactive results. No stated cut-off is given here; in the data, active means growth inhibition above about 70%; inactive means the rest.

experiment: NCI Yeast Anticancer Drug Screen. Data for the mec2-1 strain (AID 157); settings: S. cerevisiae mec2-1 strain, at 50.0 µM, active compounds read high
Summary of the method: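 Growth inhibition is read against vehicle-treated controls after compound exposure of the mec2-1 yeast strain, which is defective in DNA damage repair or cell cycle control.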

| SMILES | growth inhibition [%] |
| --- | --- |
| O=C(N/N=C/C=C/c1ccccc1)NNC(=O)c1cc([N+](=O)[O-])cc([N+](=O)[O-])c1 | 10.8 |
| N#CC(=C1C=CC(=NOC(=O)c2ccccc2)C=C1)c1ccccc1 | 1.2 |
| CC(=O)C(CCCCCCCCCCC(C(C)=O)C(C)=O)C(C)=O | -2.75 |
| CN(C)CCCN1CCC2(CCC(C(C)(C)C)CC2)CC1 | -16.1 |
| O=S(=O)(O)Cc1cccc2ccccc12 | 6.7 |
| CC(=O)C1CC(CCC2([N+](=O)[O-])CCC(C)(O)C(C(C)=O)C2)([N+](=O)[O-])CCC1(C)O (stereo not given) | 5.05 |
| CCC1CN1C(=O)c1cc(C(=O)N2CC2CC)cc(C(=O)N2CC2CC)c1 (stereo not given) | 15.7 |
| CN(C)CCNCCN | -28.4 |
| C[CH2][Sn]([CH2]C)([N](c1ccccn1)c1ccccn1)[N](c1ccccn1)c1ccccn1 | -2.25 |
| Brc1ccc(/C=C/c2ccnnc2)cc1 | 33.8 |
| C1OC2OC3OCOC3C2O1 (stereo not given) | 2.85 |
| C/C(O)=C(/C=NC(=S)c1ccncc1)C(=O)Nc1ccccc1 | -1.8 |
| O=C(O)CCNC(=O)c1ccccc1O | -8.5 |
| [N-]=[N+]=Nc1cc(=O)n(-c2ccccc2)c2ccccc12 | -22.7 |
| CC(=O)Nc1ccc2c(c1)Cc1cccc(O)c1-2 | -7.15 |
| Cc1ccc(S(=O)(=O)[N-]C2C(=O)c3ccccc3C(=O)C2[n+]2cccc(C(N)=O)c2)cc1 (stereo not given) | 2 |
| O=C(CC(C(=O)c1ccc(F)cc1)c1ccsc1)c1cccs1 (stereo not given) | 2.3 |
| CCOCCOCCOC(=O)C(C)O (stereo not given) | 7.1 |
| CNC(=O)CCCCC(=O)NC | -7.9 |
| C#CCN(N=O)C(=O)NC(CCCCNC(=O)OCc1ccccc1)C(=O)OCc1ccccc1 (stereo not given) | -25.4 |

| SMILES | growth inhibition [%] |
| --- | --- |
| O=S(=O)(SSS(=O)(=O)c1ccc(Cl)c(Cl)c1)c1ccc(Cl)c(Cl)c1 | 4.05 |
| O=C(O)C(c1ccc(-c2ccccc2)cc1)C1CCCCC1 (stereo not given) | 26.4 |
| CC(=O)OC(Cn1cncn1)(Cn1cncn1)c1ccc(Cl)cc1Cl | 32.5 |
| CCO/C(O)=c1/s/c(=C2/SC(=S)N(c3ccc(C)cc3)C2=O)n(-c2ccccc2)c1=N | -16.8 |
| O=C(N/N=C1\C(=O)N(c2nccs2)C(=O)C(=O)C1c1nc2ccccc2s1)c1ccccc1O (stereo not given) | 16.9 |
| CCNC(=O)CCN(C(=O)O)S(=O)(=O)c1ccc(NC(=O)c2ccccc2)cc1 | -14.8 |
| C[C@]1(CO)[C@H]2CC[C@@]34C=C[C@@](CO)(CC[C@H]3[C@]2(C)CC[C@H]1O)C4 | 1.05 |
| NC(N)=N/N=C/c1c(-c2ccc(Cl)cc2)nc2n1CCS2 | -51.6 |
| O=C(Nc1ccc(Cl)cc1)/C(Cc1cccc[n+]1[O-])=N\Nc1ccc([N+](=O)[O-])cc1[N+](=O)[O-] | -17 |
| CNC(=O)c1ccccc1CC(O)c1ccccc1 (stereo not given) | 0.65 |
| C=C(C)/C=N/NS(=O)(=O)c1ccc(C)cc1 | 9.65 |
| CCOC(=O)Nc1nc(-c2ccc(Br)cc2)cs1 | -5.4 |
| C=C1C(=O)O[C@@H]2C[C@]3(C)[C@@H](C[C@H]12)[C@](C)(O)CC[C@@H]3O | -10.1 |
| CN(C)c1ccc(/C=C(\NC(=O)c2ccccc2)C(=O)NC(CC(=O)O)C(=O)O)cc1 (stereo not given) | 1.45 |
| NCc1c(C(N)=O)ncn1Cc1ccccc1 | -3.75 |
| COC1OC(CO)C(O)C(O)C1Br (stereo not given) | 13.9 |
| CCOC(=O)c1ccc(CSc2ccc(N)cc2)c([N+](=O)[O-])c1 | 7.15 |
| O=CCCC1CCCCC1 | 1.5 |
| Br/C=C\Br | 0.15 |
| Nc1cccc(C(F)(F)F)c1[N+](=O)[O-] | -28 |
